In PubChem BioAssay (NCATS):
Results filed as inconclusive are left out. Active and inactive are the calls of the source. Calls follow the shape of the dose curve; as a rule, active = well fitted inhibition curve with a large enough effect; inconclusive = small, poorly fitted or top-dose-only effect; inactive = flat fitted curve, though single readings scatter. Where a SMILES comes first, the peptide text is derived from it. [ ]: non-standard residue; d: D form. 2Abz = Nc1ccccc1C(=O)O

Assays:
[1] = test system: CRL-7250; experiment: Cytotoxic Profiling of Annotated Libraries Using Quantitative High-Throughput Screening (AID 1296008); settings: Five cell lines viability, CellTiter-Glo ATP luminescence, 48-72 h; max response: stronger effect = lower value; also: potency is read from the fitted curve at half-maximal effect; as to max response: % is scaled to controls: 0 for no effect and ±100 for the full control effect
Summary of the method: (§1)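 Compounds were pin-transferred onto cells and incubated 48 or 72 hr at 37 degree Celsius, 95% humidity. CellTiter-Glo was added, plates sat 10 min at room temperature, then ATP-coupled luminescence was imaged as the viability read-out.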

[2] = test system: HEK293; experiment: as above; settings: Five cell lines viability, CellTiter-Glo ATP luminescence, 48-72 h; max response: stronger effect = lower value
Summary of the method: as §1

[3] = test system: HaCat; experiment: as above; settings: Five cell lines viability, CellTiter-Glo ATP luminescence, 48-72 h; max response: stronger effect = lower value
Summary of the method: as §1

[4] = test system: KB-3-1; experiment: as above; settings: Five cell lines viability, CellTiter-Glo ATP luminescence, 48-72 h; max response: stronger effect = lower value
Summary of the method: as §1

[5] = test system: NIH3T3; experiment: as above; settings: Five cell lines viability, CellTiter-Glo ATP luminescence, 48-72 h; max response: stronger effect = lower value
Summary of the method: as §1

[6] = test system: HACAT; experiment: qHTS assay to identify novel small-molecules to repurpose for Merkel cell carcinoma treatment (AID 1296009); settings: MCC and control cell lines, CellTiter-Glo viability, 72 h; at 44.8 µM (top of the series) unless noted
Summary of the method: (§2)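 Viability readout: ATP luminescence (CellTiter-Glo) after 72 hr drug exposure at 37 degree celsius. Dose-response format was 8 points for NPC and 11 points for MIPE; data normalized to in-plate controls.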

[7] = test system: HEK293T; experiment: as above; settings: MCC and control cell lines, CellTiter-Glo viability, 72 h; series mostly up to 44.8 µM
Summary of the method: as §2
Also: nearly all actives have a fitted effect of over 60% in size.

CC1(C)CC[C@]2(C(=O)O)CC[C@]3(C)C(=CCC4[C@@]5(C)C[C@H](O)[C@H](O[C@@H]6OC[C@H](O)[C@H](O)[C@H]6O)[C@@](C)(CO)C5CC[C@]43C)[C@@H]2C1 (stereo partly drawn)
inactive: outcome [1] | outcome [2] | outcome [3] | outcome [4] | max response [5] 2.89% | outcome [6] inactive [at 17.4 µM] | Potency [7]

CC1=C2C=C(CO)C(CO)CCC2(C)CCC1=O (stereo not drawn)
inactive: max response [1] -3.34% | outcome [2] | outcome [3] | outcome [4] | max response [5] -1.32% | outcome [6] | Potency [7]

O=C(c1ccc(NS(=O)(=O)c2cccc3cccnc23)cc1)N1CCN(CC2CC2)CC1
inactive: max response [1] -4.28% | outcome [2] | outcome [3] | max response [4] -0.69% | max response [5] 0.212% | outcome [6] | Potency [7]

CC1=C2[C@@H]([C@H](C)CC[C@H]2/C=C(\C)C(=O)O)[C@H](O)C1
inactive: max response [1] 0.252% | outcome [2] | outcome [3] | max response [4] 3.15% | max response [5] 3.16% | outcome [6] | Potency [7]

CCOC(=O)[C@H](CCc1ccccc1)N[C@@H](C)C(=O)N1C2CCCCC2C[C@H]1C(=O)O (stereo partly drawn)
inactive: outcome [1] | outcome [2] | outcome [3] | max response [4] 6.12% | outcome [5] | outcome [6] | Potency [7]

CC(C)c1cc2c(c(O)c1O[C@@H]1O[C@H](CO)[C@@H](O)[C@H](O)[C@H]1O)CC1(O)CCC(O)C(C)(C)C1CC2 (stereo partly drawn)
inactive: outcome [1] | outcome [2] | outcome [3] | max response [4] 2.46% | max response [5] 0.487% | outcome [6] inactive [at 17.4 µM] | Potency [7]

COc1cc(C2Oc3c(OC)cc(CCCO[C@@H]4O[C@H](CO)[C@@H](O)[C@H](O)[C@H]4O)cc3C2CO)ccc1O (stereo partly drawn)
inactive: max response [1] -0.0218% | outcome [2] | outcome [3] | max response [4] 1.37% | max response [5] 3.22% | outcome [6] inactive [at 17.4 µM] | Potency [7]

C/C=C/C=C/C=C/C(=O)O[C@@H]1C=C(CO)C(O)(C(=O)O)[C@@]2(C)CCCC(C)(C)[C@H]12 (stereo partly drawn)
inactive: max response [1] 2.37% | outcome [2] | outcome [3] | max response [4] 0.213% | max response [5] -2.73% | outcome [6] inactive [at 17.4 µM] | Potency [7]

C=C1CC[C@@H]2[C@](C)(CO[C@@H]3O[C@H](CO)[C@@H](O)[C@H](O)[C@H]3O)CCC[C@@]2(C)[C@@H]1CCC1=CCOC1=O
inactive: outcome [1] | outcome [2] | outcome [3] | max response [4] 2.64% | outcome [5] | outcome [6] inactive [at 17.4 µM] | Potency [7]

CO[C@H]1C=C2C(CC[C@H](O[C@@H]3O[C@H](CO)[C@@H](O)[C@@H](O)[C@H]3O)C2(C)C)[C@]2(C)CC[C@]3(C)C([C@H](C)C(O)C(C=C(C)C)O[C@@H]4O[C@H](CO)[C@@H](O)[C@@H](O)[C@H]4O)CC[C@@]3(C)C12 (stereo partly drawn)
inactive: max response [1] -4.36% | outcome [2] | outcome [3] | max response [4] 6.33% | max response [5] 3.68% | outcome [6] inactive [at 9.27 µM] | outcome [7] inactive [at 9.27 µM]

O=C1NC(=Nc2ccccc2F)S/C1=C\c1ccc(C(=O)O)cc1
inactive: max response [1] -10.7% | outcome [2] | outcome [3] | outcome [4] | max response [5] -1.07% | outcome [6] | Potency [7]

CC(=O)c1c(C)cc(O)cc1O[C@@H]1O[C@H](CO)[C@@H](O)[C@H](O)[C@H]1O
inactive: max response [1] -5.78% | outcome [2] | outcome [3] | outcome [4] | outcome [5] | outcome [6] | Potency [7]

C=CC(C)(CC/C=C(\C)CC/C=C(\C)CC(O)/C=C(\C)C(=O)O)O[C@@H]1O[C@H](CO)[C@@H](O)[C@H](O)[C@H]1O[C@@H]1O[C@H](CO)[C@@H](O)[C@H](O)[C@H]1O (stereo partly drawn)
inactive: outcome [1] | outcome [2] | outcome [3] | max response [4] 5.27% | outcome [5] | outcome [6] inactive [at 17.4 µM] | Potency [7]

CC(C)c1nc(N(C)S(C)(=O)=O)nc(-c2ccc(F)cc2)c1/C=C/[C@@H](O)C[C@@H](O)CC(=O)O
inactive: outcome [2] | outcome [3] | outcome [4] | max response [5] 0.504% | outcome [6] | Potency [7]
active: Potency [1] 16.4 µM

O=C(/C=C/c1c(C(=O)O)[nH]c2cc(Cl)cc(Cl)c12)Nc1ccccc1
inactive: max response [1] -11.7% | outcome [2] | outcome [3] | outcome [4] | outcome [5] | outcome [6] | Potency [7]

CCS(=O)(=O)N1CCC([C@@H](C)n2c(C)c(C(=O)NCc3c(OC)cc(C)[nH]c3=O)c3ccccc32)CC1
inactive: outcome [1] | outcome [2] | outcome [3] | max response [4] 9.76% | outcome [5] | outcome [6] | Potency [7]

COc1cc(C[C@H]2COC(=O)[C@@H]2Cc2ccc(O)c(OC)c2)ccc1O
inactive: outcome [1] | outcome [2] | outcome [3] | max response [4] -4.79% | outcome [5] | outcome [6] | Potency [7]

CCC(C)C1NC(=O)C2CCCN2C(=O)C(C(C)C)NC(=O)c2ccccc2NC(=O)C(Cc2ccc(O)cc2)NC(=O)C(C)NC(=O)C(C(C)O)NC1=O (stereo not drawn) (cyclo([2Abz]VPITAY); configuration not given here)
inactive: max response [1] -3.19% | outcome [2] | outcome [3] | outcome [4] | outcome [5] | outcome [6] inactive [at 17.4 µM] | Potency [7]

O=C(O)C[C@H]1CCC(=O)[C@@H]1C/C=C\CCOC1OC(CO)C(O)C(O)C1O (stereo partly drawn)
inactive: max response [1] -7.42% | outcome [2] | outcome [3] | max response [4] 1.25% | outcome [5] | outcome [6] | Potency [7]

C=C1C[C@]23C[C@H]1CC[C@H]2[C@]1(C)CCC[C@@]2(CO)C(=O)O[C@H]([C@H]21)[C@@H]3O
inactive: max response [1] -1.22% | outcome [2] | outcome [3] | max response [4] 6.36% | max response [5] 2.59% | outcome [6] | Potency [7]

C/C=C(\C)C(=O)OC[C@H]1O[C@H](O[C@H]2O[C@H](CO)[C@@H](OC(=O)/C(C)=C/C)[C@H](O)[C@H]2O[C@@H]2O[C@H](CO)[C@@H](O)[C@H](O)[C@H]2O)[C@H](O[C@@H]2O[C@H](CO)[C@@H](O)[C@H](O)[C@H]2O)[C@@H](O)[C@@H]1O
inactive: max response [1] -3.07% | outcome [2] | outcome [3] | max response [4] 8.89% | max response [5] 2.61% | outcome [6] inactive [at 9.27 µM] | outcome [7] inactive [at 9.27 µM]

CC(O)C(O)/C=C/C=C/C(=O)O[C@@H]1C=C2COC(=O)[C@]2(O)[C@@]2(C)CCCC(C)(C)C12 (stereo partly drawn)
inactive: max response [1] 3.05% | outcome [2] | outcome [3] | max response [4] 8.55% | outcome [5] | outcome [6] inactive [at 17.4 µM] | Potency [7]

C[C@@H]1O[C@@H](OC[C@H]2O[C@@H](OCC3CCC4CC3C4(C)C)[C@H](O)[C@@H](O)[C@@H]2O)[C@H](O)[C@H](O)[C@H]1O (stereo partly drawn)
inactive: max response [1] -0.807% | outcome [2] | outcome [3] | max response [4] 6.44% | max response [5] -1.43% | outcome [6] inactive [at 17.4 µM] | Potency [7]

c1ccc(Nc2nc3c(s2)CCCc2[nH]ncc2-3)nc1
inactive: max response [1] -6.19% | outcome [2] | outcome [3] | outcome [4] | max response [5] 3.95% | outcome [6] | Potency [7]
